# According to article PMC7862700, “An all-to-all approach to the identification of sequence-specific readers for epigenetic DNA modifications on cytosine”:
# Assays:
# Assay in all cases: DAPPL (digital affinity profiling via proximity ligation, sequencing); 10 mM Tris-HCl pH 7.5, 50 mM NaCl, 1 mM DTT, 4% glycerol, room temperature, 30 min; GST-TFs on glutathione beads, 16-mer random dsDNA library, 0.1% formaldehyde crosslink after washing; high values mean tight binding
# [1] = target: T1, FLI1 (Homo sapiens, UniProt Q01543 1-452); settings: protein: recombinant; tags: N-terminal GST; dsDNA, one strand shown
# T1 sequence: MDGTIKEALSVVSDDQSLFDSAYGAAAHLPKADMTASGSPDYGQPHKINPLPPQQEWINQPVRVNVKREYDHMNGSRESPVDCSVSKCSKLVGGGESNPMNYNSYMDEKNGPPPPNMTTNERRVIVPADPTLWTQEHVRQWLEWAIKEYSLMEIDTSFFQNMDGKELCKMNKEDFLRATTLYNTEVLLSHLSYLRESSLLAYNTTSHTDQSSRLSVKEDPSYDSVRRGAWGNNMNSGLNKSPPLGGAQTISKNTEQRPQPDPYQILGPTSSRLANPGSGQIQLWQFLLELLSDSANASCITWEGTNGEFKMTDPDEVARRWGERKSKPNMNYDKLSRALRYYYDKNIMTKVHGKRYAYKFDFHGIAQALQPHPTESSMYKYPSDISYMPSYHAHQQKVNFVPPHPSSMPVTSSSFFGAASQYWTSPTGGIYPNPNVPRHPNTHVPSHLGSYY
# Summary of the method: (§1)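 A tag-only sample was pooled with DNA-barcoded human transcription factors that had been expressed in yeast as GST fusions and captured on glutathione beads. The pools were incubated for 30 min at room temperature with 200 nmole of a random double-stranded 16-mer DNA library in Tris/NaCl/DTT/glycerol buffer, then washed, crosslinked with 0.1% formaldehyde, proximity-ligated (BsaI/T4 ligase, 1 h, 37 °C), PCR-amplified and sequenced on an Illumina NextSeq500. Binding signal is each hexamer's read frequency for a factor divided by its frequency for the tag-only sample.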
# [2] = target: T2, ELK1 (Homo sapiens, UniProt P19419 1-428); settings: protein: recombinant; tags: N-terminal GST; dsDNA, one strand shown
# T2 sequence: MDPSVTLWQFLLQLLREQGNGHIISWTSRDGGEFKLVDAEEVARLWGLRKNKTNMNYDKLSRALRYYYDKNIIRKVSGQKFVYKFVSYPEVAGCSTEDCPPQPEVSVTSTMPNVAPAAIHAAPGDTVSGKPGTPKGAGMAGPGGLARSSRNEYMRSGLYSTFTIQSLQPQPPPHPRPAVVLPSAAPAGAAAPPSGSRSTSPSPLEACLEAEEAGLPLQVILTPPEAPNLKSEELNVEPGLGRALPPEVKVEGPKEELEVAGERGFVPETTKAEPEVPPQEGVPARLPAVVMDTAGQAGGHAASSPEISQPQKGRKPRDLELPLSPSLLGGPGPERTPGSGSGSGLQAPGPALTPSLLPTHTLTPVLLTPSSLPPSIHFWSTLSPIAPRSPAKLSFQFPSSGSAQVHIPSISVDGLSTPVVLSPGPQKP
# Summary of the method: as §1
# [3] = target: T3, GABPA (Homo sapiens, UniProt Q06546 1-454); settings: protein: recombinant; tags: N-terminal GST; dsDNA, one strand shown
# T3 sequence: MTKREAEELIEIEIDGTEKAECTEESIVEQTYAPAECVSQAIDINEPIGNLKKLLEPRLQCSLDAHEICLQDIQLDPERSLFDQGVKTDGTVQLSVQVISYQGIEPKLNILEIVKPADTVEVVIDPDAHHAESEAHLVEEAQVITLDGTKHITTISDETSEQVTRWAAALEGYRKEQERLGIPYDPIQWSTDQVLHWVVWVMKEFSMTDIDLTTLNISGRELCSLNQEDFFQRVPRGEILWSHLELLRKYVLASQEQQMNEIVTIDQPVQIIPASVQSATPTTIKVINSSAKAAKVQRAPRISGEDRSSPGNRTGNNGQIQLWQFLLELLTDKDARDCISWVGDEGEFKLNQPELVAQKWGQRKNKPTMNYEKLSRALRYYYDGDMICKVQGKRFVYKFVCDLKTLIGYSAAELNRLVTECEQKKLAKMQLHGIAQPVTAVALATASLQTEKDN
# Summary of the method: as §1
# [4] = target: T4, ERG (Homo sapiens, UniProt P11308 1-479); settings: protein: recombinant; tags: N-terminal GST; dsDNA, one strand shown
# T4 sequence: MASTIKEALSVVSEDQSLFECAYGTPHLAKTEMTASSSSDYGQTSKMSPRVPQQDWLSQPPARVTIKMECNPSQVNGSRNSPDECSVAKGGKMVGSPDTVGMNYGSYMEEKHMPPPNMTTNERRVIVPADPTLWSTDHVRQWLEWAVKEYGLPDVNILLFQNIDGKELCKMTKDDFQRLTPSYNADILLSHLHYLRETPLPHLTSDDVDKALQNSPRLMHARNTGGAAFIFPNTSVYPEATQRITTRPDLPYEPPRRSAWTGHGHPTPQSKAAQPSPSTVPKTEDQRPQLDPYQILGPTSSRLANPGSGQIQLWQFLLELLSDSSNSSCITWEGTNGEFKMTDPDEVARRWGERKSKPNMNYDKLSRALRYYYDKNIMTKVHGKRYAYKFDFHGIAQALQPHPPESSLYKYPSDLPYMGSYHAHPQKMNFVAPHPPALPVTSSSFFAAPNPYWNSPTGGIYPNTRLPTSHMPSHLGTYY
# Summary of the method: as §1
# [5] = target: ELF1 (Homo sapiens, UniProt P32519 1-619); settings: protein: recombinant; tags: N-terminal GST; dsDNA, one strand shown
# Summary of the method: as §1
# [6] = target: T5, EHF (Homo sapiens, UniProt Q9NZC4 1-300); settings: protein: recombinant; tags: N-terminal GST; dsDNA, one strand shown
# T5 sequence: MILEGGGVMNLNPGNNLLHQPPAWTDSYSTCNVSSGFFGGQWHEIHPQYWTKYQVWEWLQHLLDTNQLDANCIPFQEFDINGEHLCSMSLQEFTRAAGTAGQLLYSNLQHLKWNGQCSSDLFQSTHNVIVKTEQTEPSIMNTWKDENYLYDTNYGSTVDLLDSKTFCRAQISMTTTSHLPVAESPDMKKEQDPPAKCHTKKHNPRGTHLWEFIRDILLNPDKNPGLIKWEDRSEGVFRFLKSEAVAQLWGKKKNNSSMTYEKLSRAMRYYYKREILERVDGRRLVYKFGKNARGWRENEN
# Summary of the method: as §1
# [7] = target: SPI1 (Homo sapiens, UniProt P17947 1-270); settings: protein: recombinant; tags: N-terminal GST; dsDNA, one strand shown
# Summary of the method: as §1
# [8] = target: SPIB (Homo sapiens, UniProt Q01892 1-262); settings: protein: recombinant; tags: N-terminal GST; dsDNA, one strand shown
# Summary of the method: as §1
# [9] = target: T6, ELK3 (Homo sapiens, UniProt P41970 1-407); settings: protein: recombinant; tags: N-terminal GST; dsDNA, one strand shown
# T6 sequence: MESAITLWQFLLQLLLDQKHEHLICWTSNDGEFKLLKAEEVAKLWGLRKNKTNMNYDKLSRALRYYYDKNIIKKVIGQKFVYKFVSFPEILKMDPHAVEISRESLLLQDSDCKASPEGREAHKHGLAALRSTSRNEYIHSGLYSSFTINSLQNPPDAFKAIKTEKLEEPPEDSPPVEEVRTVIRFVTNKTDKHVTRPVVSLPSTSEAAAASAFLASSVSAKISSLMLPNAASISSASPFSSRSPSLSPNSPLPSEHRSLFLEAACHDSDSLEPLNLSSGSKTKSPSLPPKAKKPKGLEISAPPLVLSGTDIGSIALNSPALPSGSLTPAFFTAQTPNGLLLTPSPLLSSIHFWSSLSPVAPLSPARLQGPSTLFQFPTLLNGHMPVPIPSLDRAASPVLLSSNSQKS
# Summary of the method: as §1
# [10] = target: T7, FEV (Homo sapiens, UniProt Q99581 1-238); settings: protein: recombinant; tags: N-terminal GST; dsDNA, one strand shown
# T7 sequence: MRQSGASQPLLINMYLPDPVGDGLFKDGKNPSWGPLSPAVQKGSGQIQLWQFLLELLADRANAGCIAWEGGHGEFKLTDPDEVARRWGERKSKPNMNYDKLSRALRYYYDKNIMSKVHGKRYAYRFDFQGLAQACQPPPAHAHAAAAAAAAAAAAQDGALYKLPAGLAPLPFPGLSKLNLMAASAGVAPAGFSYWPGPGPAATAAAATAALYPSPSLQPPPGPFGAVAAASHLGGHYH
# Summary of the method: as §1
# [11] = target: ETV5 (Homo sapiens, UniProt P41161 1-510); settings: protein: recombinant; tags: N-terminal GST; dsDNA, one strand shown
# Summary of the method: as §1
# [12] = target: HSF1 (Homo sapiens, UniProt Q00613 1-529); settings: protein: recombinant; tags: N-terminal GST; chain copies: 3; dsDNA, one strand shown
# Summary of the method: as §1
# [13] = target: T8, SPIC (Homo sapiens, UniProt Q8N5J4 1-248); settings: protein: recombinant; tags: N-terminal GST; dsDNA, one strand shown
# T8 sequence: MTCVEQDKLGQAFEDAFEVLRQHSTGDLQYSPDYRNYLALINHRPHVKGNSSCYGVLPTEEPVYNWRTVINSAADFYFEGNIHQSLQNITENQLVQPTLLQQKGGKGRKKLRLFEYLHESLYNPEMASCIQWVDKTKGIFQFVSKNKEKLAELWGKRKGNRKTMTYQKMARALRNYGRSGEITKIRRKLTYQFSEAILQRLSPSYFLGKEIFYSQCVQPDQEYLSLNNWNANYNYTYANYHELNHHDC
# Summary of the method: as §1
# [14] = target: ELF4 (Homo sapiens, UniProt Q99607 1-663); settings: protein: recombinant; tags: N-terminal GST; dsDNA, one strand shown
# Summary of the method: as §1
# [15] = target: T9, ELK4 (Homo sapiens, UniProt P28324-2 1-405); settings: protein: recombinant; tags: N-terminal GST; dsDNA, one strand shown
# T9 sequence: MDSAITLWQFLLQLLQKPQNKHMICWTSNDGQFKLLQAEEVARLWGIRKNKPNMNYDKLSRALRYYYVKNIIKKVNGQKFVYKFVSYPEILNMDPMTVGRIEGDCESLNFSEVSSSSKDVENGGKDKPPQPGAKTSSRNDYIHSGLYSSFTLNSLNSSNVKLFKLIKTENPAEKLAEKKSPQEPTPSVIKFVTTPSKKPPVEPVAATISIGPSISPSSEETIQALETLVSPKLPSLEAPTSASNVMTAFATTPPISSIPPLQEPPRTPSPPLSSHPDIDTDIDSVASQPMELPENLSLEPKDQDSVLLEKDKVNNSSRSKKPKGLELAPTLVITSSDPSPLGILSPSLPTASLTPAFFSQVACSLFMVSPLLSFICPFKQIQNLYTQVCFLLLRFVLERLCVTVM
# Summary of the method: as §1
# [16] = target: T10, ETV2 (Homo sapiens, UniProt O00321 1-342); settings: protein: recombinant; tags: N-terminal GST; dsDNA, one strand shown
# T10 sequence: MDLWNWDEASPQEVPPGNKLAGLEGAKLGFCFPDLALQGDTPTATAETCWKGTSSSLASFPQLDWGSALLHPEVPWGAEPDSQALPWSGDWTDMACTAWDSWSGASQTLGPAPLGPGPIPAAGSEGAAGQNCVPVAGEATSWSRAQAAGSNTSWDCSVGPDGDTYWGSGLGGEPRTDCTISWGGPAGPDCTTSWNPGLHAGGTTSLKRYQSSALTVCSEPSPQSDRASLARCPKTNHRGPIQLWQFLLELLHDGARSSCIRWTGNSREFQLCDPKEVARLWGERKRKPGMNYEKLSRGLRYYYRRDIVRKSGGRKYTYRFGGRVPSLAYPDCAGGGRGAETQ
# Summary of the method: as §1
# [17] = target: T11, ELF3 (Homo sapiens, UniProt P78545 1-371); settings: protein: recombinant; tags: N-terminal GST; dsDNA, one strand shown
# T11 sequence: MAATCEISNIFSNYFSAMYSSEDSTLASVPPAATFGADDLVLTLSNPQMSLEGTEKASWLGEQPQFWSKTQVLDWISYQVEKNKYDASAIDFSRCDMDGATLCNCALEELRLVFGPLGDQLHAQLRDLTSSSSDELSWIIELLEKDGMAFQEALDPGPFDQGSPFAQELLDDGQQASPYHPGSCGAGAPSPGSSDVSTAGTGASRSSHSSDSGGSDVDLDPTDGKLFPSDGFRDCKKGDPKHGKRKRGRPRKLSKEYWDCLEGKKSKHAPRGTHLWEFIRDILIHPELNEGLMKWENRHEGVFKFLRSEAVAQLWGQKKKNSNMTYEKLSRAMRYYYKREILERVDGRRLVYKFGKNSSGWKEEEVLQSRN
# Summary of the method: as §1
# [18] = target: CRX (Homo sapiens, UniProt O43186 1-299); settings: protein: recombinant; tags: N-terminal GST; dsDNA, one strand shown
# Summary of the method: as §1
# [19] = target: ETV1 (Homo sapiens, UniProt P50549 1-477); settings: protein: recombinant; tags: N-terminal GST; dsDNA, one strand shown
# Summary of the method: as §1
# Chain of ELF4 (Q99607 whole entry): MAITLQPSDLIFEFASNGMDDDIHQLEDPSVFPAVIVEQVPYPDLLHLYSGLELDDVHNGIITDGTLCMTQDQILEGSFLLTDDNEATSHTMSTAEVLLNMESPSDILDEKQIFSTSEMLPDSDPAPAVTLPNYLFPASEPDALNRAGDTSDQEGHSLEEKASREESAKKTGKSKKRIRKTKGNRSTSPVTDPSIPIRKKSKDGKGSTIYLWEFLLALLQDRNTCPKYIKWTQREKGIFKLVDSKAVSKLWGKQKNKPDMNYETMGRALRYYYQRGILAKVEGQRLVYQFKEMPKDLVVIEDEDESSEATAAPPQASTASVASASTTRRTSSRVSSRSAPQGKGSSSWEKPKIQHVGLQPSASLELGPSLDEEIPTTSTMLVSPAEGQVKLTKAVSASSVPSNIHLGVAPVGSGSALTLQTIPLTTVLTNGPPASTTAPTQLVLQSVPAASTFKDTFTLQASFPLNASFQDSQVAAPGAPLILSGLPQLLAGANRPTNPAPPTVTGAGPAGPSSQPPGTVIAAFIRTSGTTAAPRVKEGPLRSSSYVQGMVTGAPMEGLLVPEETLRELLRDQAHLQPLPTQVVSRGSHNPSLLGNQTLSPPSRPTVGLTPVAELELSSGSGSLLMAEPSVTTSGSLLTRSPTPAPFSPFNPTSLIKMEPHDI
# Chain of ETV5 (P41161 whole entry): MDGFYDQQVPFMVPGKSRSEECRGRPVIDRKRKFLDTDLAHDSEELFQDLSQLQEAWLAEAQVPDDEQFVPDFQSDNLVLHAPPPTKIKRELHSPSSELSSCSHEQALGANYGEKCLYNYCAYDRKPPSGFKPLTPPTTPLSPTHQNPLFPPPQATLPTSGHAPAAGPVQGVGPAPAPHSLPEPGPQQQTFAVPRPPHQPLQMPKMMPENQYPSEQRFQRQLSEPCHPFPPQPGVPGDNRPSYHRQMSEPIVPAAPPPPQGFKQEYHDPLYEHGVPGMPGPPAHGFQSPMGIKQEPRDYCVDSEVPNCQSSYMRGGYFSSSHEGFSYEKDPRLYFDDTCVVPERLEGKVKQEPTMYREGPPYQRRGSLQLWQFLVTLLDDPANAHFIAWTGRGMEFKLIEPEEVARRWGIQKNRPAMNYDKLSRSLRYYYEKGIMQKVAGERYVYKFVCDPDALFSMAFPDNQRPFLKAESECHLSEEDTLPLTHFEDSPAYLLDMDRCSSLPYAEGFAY
# Chain of HSF1 (Q00613 whole entry): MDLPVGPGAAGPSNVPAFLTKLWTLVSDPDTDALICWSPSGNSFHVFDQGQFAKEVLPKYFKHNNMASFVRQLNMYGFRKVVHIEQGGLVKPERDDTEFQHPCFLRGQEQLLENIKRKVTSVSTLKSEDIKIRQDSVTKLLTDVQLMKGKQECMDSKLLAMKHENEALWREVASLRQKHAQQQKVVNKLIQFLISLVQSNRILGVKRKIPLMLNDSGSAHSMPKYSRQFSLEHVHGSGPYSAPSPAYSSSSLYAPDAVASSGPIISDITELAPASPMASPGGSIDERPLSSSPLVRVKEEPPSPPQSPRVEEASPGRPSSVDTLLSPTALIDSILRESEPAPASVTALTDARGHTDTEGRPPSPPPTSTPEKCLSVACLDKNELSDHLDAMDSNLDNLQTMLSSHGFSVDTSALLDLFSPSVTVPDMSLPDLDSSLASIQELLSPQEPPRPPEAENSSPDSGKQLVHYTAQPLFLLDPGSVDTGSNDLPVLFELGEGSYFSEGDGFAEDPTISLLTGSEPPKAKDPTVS
# Chain of SPIB (Q01892 whole entry): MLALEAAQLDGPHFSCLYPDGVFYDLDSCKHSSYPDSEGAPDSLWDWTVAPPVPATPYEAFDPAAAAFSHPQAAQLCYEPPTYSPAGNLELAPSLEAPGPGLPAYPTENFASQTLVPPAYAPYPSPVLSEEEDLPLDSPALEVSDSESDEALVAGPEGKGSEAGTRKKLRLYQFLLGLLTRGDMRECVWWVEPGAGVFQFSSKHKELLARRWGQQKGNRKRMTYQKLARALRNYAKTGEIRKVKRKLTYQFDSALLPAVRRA
# Chain of ETV1 (P50549 whole entry): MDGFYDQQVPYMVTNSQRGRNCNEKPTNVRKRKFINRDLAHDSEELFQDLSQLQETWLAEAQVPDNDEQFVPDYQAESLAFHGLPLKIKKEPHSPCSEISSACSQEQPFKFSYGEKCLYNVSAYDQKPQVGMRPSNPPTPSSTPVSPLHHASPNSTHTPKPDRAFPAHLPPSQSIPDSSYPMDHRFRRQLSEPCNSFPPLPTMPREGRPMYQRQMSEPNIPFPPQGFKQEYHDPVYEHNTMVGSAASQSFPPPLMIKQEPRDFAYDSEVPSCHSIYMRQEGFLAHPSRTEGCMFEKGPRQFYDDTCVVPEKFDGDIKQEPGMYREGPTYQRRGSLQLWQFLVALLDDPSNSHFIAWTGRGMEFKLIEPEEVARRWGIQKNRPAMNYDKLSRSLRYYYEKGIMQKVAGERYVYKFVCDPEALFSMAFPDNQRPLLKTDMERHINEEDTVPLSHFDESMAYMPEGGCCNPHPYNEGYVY
# Chain of ELF1 (P32519 whole entry): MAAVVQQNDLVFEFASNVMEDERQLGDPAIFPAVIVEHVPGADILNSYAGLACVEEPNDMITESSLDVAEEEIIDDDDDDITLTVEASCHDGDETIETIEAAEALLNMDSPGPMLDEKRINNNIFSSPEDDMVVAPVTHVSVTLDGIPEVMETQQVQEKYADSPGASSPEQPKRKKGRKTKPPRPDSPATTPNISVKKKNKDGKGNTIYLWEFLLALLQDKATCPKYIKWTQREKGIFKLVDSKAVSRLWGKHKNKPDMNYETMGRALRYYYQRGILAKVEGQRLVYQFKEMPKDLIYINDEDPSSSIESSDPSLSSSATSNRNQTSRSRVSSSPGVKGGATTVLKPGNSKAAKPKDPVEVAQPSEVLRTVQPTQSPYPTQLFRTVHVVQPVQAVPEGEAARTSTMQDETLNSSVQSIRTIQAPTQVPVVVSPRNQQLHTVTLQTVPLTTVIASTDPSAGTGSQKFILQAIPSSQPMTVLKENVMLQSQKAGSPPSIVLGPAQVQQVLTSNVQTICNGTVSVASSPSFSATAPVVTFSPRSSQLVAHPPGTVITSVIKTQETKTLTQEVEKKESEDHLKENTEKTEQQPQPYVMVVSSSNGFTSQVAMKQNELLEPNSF
# Chain of CRX (O43186 whole entry): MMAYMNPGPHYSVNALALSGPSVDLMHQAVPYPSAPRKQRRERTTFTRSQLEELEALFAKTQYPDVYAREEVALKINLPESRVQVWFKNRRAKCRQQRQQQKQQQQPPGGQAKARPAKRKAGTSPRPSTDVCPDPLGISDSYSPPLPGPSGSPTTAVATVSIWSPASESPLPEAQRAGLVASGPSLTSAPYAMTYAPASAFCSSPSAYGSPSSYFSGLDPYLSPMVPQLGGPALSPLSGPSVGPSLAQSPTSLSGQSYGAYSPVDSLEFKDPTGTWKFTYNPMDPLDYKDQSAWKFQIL
sequence,measurement,setting,value
CTAGTT,binding signal,[1],"1.37 fold enrichment (6-mer frequency, TF over GST control)"
same,binding signal,[2],"1.4 fold enrichment (6-mer frequency, TF over GST control)"
same,binding signal,[3],"1.42 fold enrichment (6-mer frequency, TF over GST control)"
same,binding signal,[4],"1.3 fold enrichment (6-mer frequency, TF over GST control)"
same,binding signal,[5],"1.31 fold enrichment (6-mer frequency, TF over GST control)"
same,binding signal,[6],"1.23 fold enrichment (6-mer frequency, TF over GST control)"
same,binding signal,[7],"1.34 fold enrichment (6-mer frequency, TF over GST control)"
same,binding signal,[8],"1.48 fold enrichment (6-mer frequency, TF over GST control)"
same,binding signal,[9],"1.21 fold enrichment (6-mer frequency, TF over GST control)"
same,binding signal,[10],"1.23 fold enrichment (6-mer frequency, TF over GST control)"
same,binding signal,[11],"1.31 fold enrichment (6-mer frequency, TF over GST control)"
same,binding signal,[12],"1.51 fold enrichment (6-mer frequency, TF over GST control)"
same,binding signal,[13],"1.47 fold enrichment (6-mer frequency, TF over GST control)"
same,binding signal,[14],"1.35 fold enrichment (6-mer frequency, TF over GST control)"
same,binding signal,[15],"1.54 fold enrichment (6-mer frequency, TF over GST control)"
same,binding signal,[16],"1.32 fold enrichment (6-mer frequency, TF over GST control)"
same,binding signal,[17],"1.38 fold enrichment (6-mer frequency, TF over GST control)"
same,binding signal,[18],"1.16 fold enrichment (6-mer frequency, TF over GST control)"
same,binding signal,[19],"1.35 fold enrichment (6-mer frequency, TF over GST control)"
